Rows were chosen to be rich in hits. Some 4.7% of all compounds tested hit in one or more screens of this group.
TGFb SMAD3 inh: qHTS for Inhibitors of TGF-b | AID 588855, 2011 | hit rate 1.2% among 410,000 | Potency, µM (titrated, usually from 46.1 µM), for inactives: top-dose activity, negative = inhibition, actives largely listed as inhibitors | HepG2 CAGA-GFP TGF-b/SMAD3 reporter, GFP fluorescence, 18 h; TGF-beta stimulated, 500 pg/mL final; further: potency means the concentration at half of the fitted maximal effect; on the % scale 0 is the no-effect control and ±100 the full control effect; nearly all actives have a fitted effect of over 65% in size
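TGF-beta reporter screen: HEPG2 CAGA-GFP, 1% FBS, 500 pg/mL TGF-beta final, 18 h; per-cell GFP summed per well; curves fitted and categorized by class.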
ATXN viability: Viability Counterscreen for Primary qHTS for Inhibitors of ATXN expression. S2 cells (HEK-293 line with an ATXN2-luciferase reporter) viability, CellTiter-Fluor protease fluorescence, 24 h. Potency, µM (titrated, usually from 56.7 µM), usual class: cytotoxic. hit rate 0.49% among 400,000; further: potency means the concentration at half of the fitted maximal effect; nearly all actives have a fitted effect of over 40% in size
DRD3 antagonist: qHTS of D3 Dopamine Receptor Antagonist: qHTS | AID 652054, 2013 | hit rate 2.5% among 360,000 | max response, negative = inhibition, % | D3R cells, DiscoveRx beta-arrestin luminescence, antagonist mode; stronger effect = lower value | D(3) dopamine receptor (Homo sapiens), P35462; in the data active means max response below about -50%; inconclusive means no clear call, values can overlap the other calls; further: on the % scale 0 is the no-effect control and ±100 the full control effect
Target sequence (P35462 whole entry, looked up): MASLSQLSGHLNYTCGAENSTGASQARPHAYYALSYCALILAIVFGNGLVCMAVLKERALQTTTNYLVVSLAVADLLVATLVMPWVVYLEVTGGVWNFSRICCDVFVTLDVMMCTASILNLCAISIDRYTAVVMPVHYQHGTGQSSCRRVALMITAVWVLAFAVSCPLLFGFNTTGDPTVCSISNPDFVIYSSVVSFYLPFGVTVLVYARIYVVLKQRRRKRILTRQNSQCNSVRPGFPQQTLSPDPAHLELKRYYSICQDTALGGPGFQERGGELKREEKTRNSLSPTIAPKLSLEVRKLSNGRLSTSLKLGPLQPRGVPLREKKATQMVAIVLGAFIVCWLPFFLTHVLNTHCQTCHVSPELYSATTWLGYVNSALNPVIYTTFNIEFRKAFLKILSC
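Cells expressing the human receptor were seeded at 1500 cells/well, incubated overnight at 37 degrees C in 5% CO2, then exposed to library compounds with dopamine controls for 90 minutes at 37 degrees C before luminescent detection.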
ATXN2 expr inh: Primary qHTS for Inhibitors of ATXN expression | HEK-293 ATXN2-luciferase reporter, luminescence, 24 h | Potency, µM (highest dose often 57 µM), for inactives: top-dose activity change, negative = inhibition, most hits filed as inhibitors | hit rate 0.72% among 360,000 | AID 1745845, 2022; further: potency means the concentration at half of the fitted maximal effect; on the % scale 0 is the no-effect control and ±100 the full control effect; nearly all actives have a fitted effect of over 55% in size
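ATXN2-luciferase reporter cells (luciferase flanked by upstream and downstream ATXN2 gene portions) were treated 24 h at 37 °C with compounds at up to 57 uM. SteadyGlo luminescence gave expression; GF-AFC fluorescence gave viability.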
D3 ag: qHTS of D3 Dopamine Receptor Agonist: qHTS. D(3) dopamine receptor (Homo sapiens), P35462. D3R DiscoveRx beta-arrestin cells, luminescence, 90 min. max activation, %. hit rate 0.58% among 410,000; in the data active means max activation above about 30%; further: 0% is about no effect
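Cells at 1500/well, incubated overnight, then treated with pinned compounds (dopamine as control) for 90 min at 37 degrees C. DiscoveRx reagent added for 30 - 60 minutes at room temperature; luminescence read.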
HepG2 viability: qHTS for Inhibitors of TGF-b: Cytotox Counterscreen | Potency, µM (highest dose often 46.1 µM), without a hit: at the top dose activity change, negative = cytotoxicity, usual class: cytotoxic | HepG2 CAGA-GFP viability, ATP luminescence, 18 h | hit rate 0.76% among 410,000; further: potency means the concentration at half of the fitted maximal effect
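HepG2 CAGA-GFP cells (1000/well, DMEM with 1% FBS) received compound, then TGF-beta at 500 pg/mL final, and were incubated 18 hours at 37 degrees C. Viability was read by CellTiter-Glo luminescence. Media-only wells were set as complete cell-killing and DMSO as no toxicity.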
* hit, by the source's call; i = inactive; u = inconclusive; x = no result shown; ! = not active in a repeat; [ ] = another dose, or the depositor's remark. Unless noted, the call rests on the fitted dose curve; in most records, active means well fitted curve in the direction sought with a large enough effect; inconclusive means small, poorly fitted or top-dose-only effect, or another doubt; inactive means no such curve, though single readings can be large; an effect the other way counts as inactive or inconclusive.

SMILES | TGFb SMAD3 inh | ATXN viability | DRD3 antagonist | ATXN2 expr inh | D3 ag | HepG2 viability
CC(NC(=O)/C(C#N)=C/c1ccc(C(=O)O)cc1)c1ccccc1 (configuration not stated) | 6.1% | i | -13.6 | -11.2% | -5.0 | 0.6%
CCOC(=O)C1CCN(Cc2cnc(Oc3ccc(Cl)cc3C)s2)CC1 | -5.1% | i | -58.3* | 7.3% | -21.1 | 0.7%
CCOc1ccc(N2C(=O)c3n[nH]c(-c4cccs4)c3C2c2cccc(F)c2)cc1 (configuration not stated) | u | x | x | u | 7.9 | 11.2µM*
Cc1nn(-c2ccccc2)c(N2CCCC2)c1/C=N/n1cnc2scc(-c3ccccc3)c2c1=O | u | i | -61.1* | -10.8% | -13.6 | -3.4%
O=c1[nH]c2ccccc2n1C1CCCCC1 | 7.2% | i | 1.8 | -0.4% | 5.9 | 0.9%
COc1ccc(N2C(=O)CSC23C(=O)N(CC(=O)NCc2ccccc2)c2ccccc23)cc1 (configuration not stated) | 36.4% | i | x | 0.9% | 3.4 | -0.7%
Cc1ccccc1Nc1nc(-c2cccnc2)nc2ccccc12 | 0.6% | i | 14.0 | -18.8% | 6.7 | -12.3%
COc1cc(N)c(Cl)cc1C(=O)N[C@H]1CCN(CCCOc2ccc(F)cc2)C[C@H]1OC | 34.3% | u | -77.3* | -20.6% | -93.0 | -33.0%
COc1ccccc1C(CCNCc1ccccc1)c1ccc(OC(C)C)cc1 (configuration not stated) | u | u | -3.3 | 28.2µM* | -14.6 | 12.6µM*
FC(F)(F)c1cnc(NNC(=S)Nc2ccccc2)c(Cl)c1 | u | x | -91.7* | x | -17.3 | -61.9%
COc1cc(C(=O)NC2CC3CCCC(C2)N3Cc2ccccc2)cc(OC)c1OC (configuration not stated) | 1.6% | i | -94.7* | -17.3% | -18.9 | -22.2%
COc1ccc(C=Cc2cc(OC)c(OC)c(OC)c2)cc1NC(=O)[C@H](N)CO | x | x | x | -11.2% | x | x
O=C(CSc1nc2c(c(=O)[nH]1)CCCC2)Nc1cccc(O)c1 | -0.9% | i | x | 2.6% | 6.0 | -6.0%
C=CC(=O)Nc1cccc(N(C)c2ccnc(Nc3ccc(N4CCN(C)CC4)cc3)n2)c1 | 5.01µM* | 15.8µM* | 34.6 | u | 4.7 | 0.2%
Cc1cccc(C(O)c2ncc(-c3ccc(C(F)(F)F)cc3)[nH]2)c1C (configuration not stated) | -19.2% | i | 6.8 | -6.3% | -1.8 | -32.4%
CC(C)c1ccc(S(=O)(=O)c2cnc(=S)[nH]c2N)cc1 | 3.9% | i | -59.3* | -1.8% | -7.1 | 1.5%
CC(C)(C)NC(=O)c1cccc2c1OC(C)(C)C2 | -0.4% | i | 8.9 | -8.5% | 49.2* | -0.3%
Cc1ccc(-c2nnc(COC(=O)c3ccco3)o2)cc1 | -3.6% | i | -95.4* | 8.4% | -5.1 | -2.7%
Nc1nc(-c2nn(Cc3ccccc3F)c3ncccc23)nc(N)c1N1CCOCC1 | x | x | x | -11.4% | x | x
CN(C)CC/C=C1/c2ccccc2CS(=O)(=O)c2ccccc21 | -5.8% | i | -5.2 | 5.6% | 6.2 | 5.9%
COCCCN1C(=O)C(CC(=O)NCCCN(C)C)CC(C(=O)N2CCOCC2)=C1C (configuration not stated) | 5.4% | i | 1.0 | 4.1% | 95.3* | -0.3%
Cc1nn2cc(-c3ccccc3)nc2s1 | -3.5% | i | 3.6 | -14.6% | 1.0 | -48.1%
Cc1ccc(/C=N/NC(=O)C2CC(=O)N(c3ccccc3)C2)s1 (configuration not stated) | -0.9% | i | -18.0 | -9.4% | 1.8 | 2.7%
COc1ccc(C(NC(=O)C2CCN(CCOc3ccc(Cl)cc3Cl)CC2)c2ccccn2)cc1 (configuration not stated) | u | u | -69.6* | u | -24.4 | -106.6%
CN1CCN(CCCNC(=O)c2ccc(/C=C3\Sc4ccccc4N(Cc4ccc(F)cc4)C3=O)cc2)CC1 | u | u | -16.5 | x | -21.2 | -131.8%
SMILES | TGFb SMAD3 inh | ATXN viability | DRD3 antagonist | ATXN2 expr inh | D3 ag | HepG2 viability
CCOc1ccc(CNCc2c(C(=O)O)n(Cc3ccccc3F)c3cc(OC)ccc23)cc1 | u | x | x | x | -13.7 | -29.7%
CCOc1ccc(-c2cc(C(=O)NCCCn3ccnc3)c3cc(Br)ccc3n2)cc1 | 14.1µM* | u | -7.5 | -18.0% | -2.7 | -92.1%
O=C1CCN(Cc2cccn2-c2ccccn2)CCN1Cc1ccccc1C(F)(F)F | x | i | x | x | x | x
CN(C)S(=O)(=O)c1cc(NC(=O)CN2CCN(c3ccccc3F)CC2)ccc1Cl | -18.9% | i | -6.6 | 6.6% | 49.3* | -11.9%
CCOc1cc(CNCCc2ccc(S(N)(=O)=O)cc2)ccc1OCc1ccc(Cl)cc1 | u | u | 18.6 | u | -8.0 | -105.8%
O=C(NCCc1cccs1)C1CC(c2cccc(F)c2)=NO1 (configuration not stated) | -5.4% | i | 1.6 | 6.2% | 6.7 | -15.0%
COc1c(OC(C)=O)ccc(/C=C/c2ccc3ccccc3n2)c1[N+](=O)[O-] | u | 22.4µM* | -27.5 | -40.9% | 11.3 | -52.7%
Cc1cc(C)c(NC(=O)OCCN2CCOCC2)c(C)c1 | -1.5% | i | -59.9* | 0.0% | -6.8 | -4.9%
CCOc1ccc(NC(=O)CSc2ccc3ccccc3n2)cc1 | x | x | x | x | 4.8 | -12.3%
Cc1ccc2c(c1)CN(CCNC(=O)c1cc3ccccc3oc1=O)CC(C)O2 (configuration not stated) | x | i | x | x | x | x
CC(=O)Nc1ccc(OCC(O)Cn2c3ccccc3c3ccccc32)c(C)c1 (configuration not stated) | u | u | 26.0 | u | 30.9* | -103.0%
CCOC(=O)c1c(C)n(-c2ccccc2)c2ccc(OC(=O)c3ccccc3NC(=O)C(C)(C)C)cc12 | u | 25.1µM* | x | u | -16.5 | 22.4µM*
CC(=O)O[C@]1(C(C)=O)CC[C@H]2[C@@H]3C=C(Cl)C4=CC(=O)[C@@H]5C[C@H]5[C@]4(C)[C@@H]3CC[C@@]21C | x | x | x | -15.0% | x | x
CCC(=O)NCCC1CCc2ccc3c(c21)CCO3 (configuration not stated) | x | x | x | x | 11.2 | x
CCOC(=O)C(CC)Sc1ccc2nnc(-c3ccc(F)cc3)n2n1 (configuration not stated) | -10.6% | x | x | x | x | -26.6%
CCn1cc(C(=O)N2CCN(c3cccc(Cl)c3)CC2)c(=O)c2cc(S(=O)(=O)N3CCC(C)CC3)ccc21 | 12.6µM* | u | x | u | -1.7 | -32.3%
O=C1CC(c2cccc(Cl)c2)CC(O)=C1C=Nc1cccc(Cl)c1 (configuration not stated) | -3.2% | i | 7.5 | 0.8% | 5.1 | 27.2%

Screening data from PubChem BioAssay.
